Source: PubChem
M1 ag parental: nonselective activator or artifact in parental CHO-K1 cells; Fluo-8 calcium fluorescence; scaled to maximal ATP response, vehicle zero; activation, % at 3 µM; actives 0.48% (n = 360,000); in the data active = activation above about 15%;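 note: untransfected CHO-K1 host cells lacking M1 receptor as counterscreen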
M1 antag: antagonists of human M1 muscarinic receptor; P11229; CHO-K1 hM1, Fluo-8 calcium fluorescence, ACh EC80 antagonist; inhibition, % at 3 µM; actives 1.3% (n = 360,000); AID 588852;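 active = percent inhibition above its own plate's cutoff, namely the mean of that plate's compound wells plus 3 SD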;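 note: peak over basal fluorescence ratio during 140 s after agonist addition; 0% = ACh EC80 plus DMSO and 100% = DMSO alone without agonist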
Target sequence (P11229 whole entry, looked up): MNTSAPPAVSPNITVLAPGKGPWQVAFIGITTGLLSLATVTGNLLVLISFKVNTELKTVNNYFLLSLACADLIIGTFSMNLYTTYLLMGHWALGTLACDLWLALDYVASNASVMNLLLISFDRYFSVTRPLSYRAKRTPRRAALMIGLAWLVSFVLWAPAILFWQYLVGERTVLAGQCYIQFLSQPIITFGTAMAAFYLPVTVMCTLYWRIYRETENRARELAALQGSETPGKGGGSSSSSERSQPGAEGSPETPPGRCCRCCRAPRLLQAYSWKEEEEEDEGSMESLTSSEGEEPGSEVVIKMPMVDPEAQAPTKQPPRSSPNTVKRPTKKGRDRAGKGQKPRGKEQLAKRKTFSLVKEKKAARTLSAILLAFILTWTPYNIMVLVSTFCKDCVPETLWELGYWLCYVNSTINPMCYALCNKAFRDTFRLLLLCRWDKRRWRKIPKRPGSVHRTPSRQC
CHRM1 agonist: activates human CHRM1 receptor | actives 0.33% (n = 360,000) | CHO-K1 hM1, Fluo-8 calcium fluorescence, agonist mode; 0% DMSO, 100% acetylcholine EC100 | P11229 | activation, % at 3 µM;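 active = activation above the run's mean compound activation plus 3 SD, cut at about 16% in these data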;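 note: peak over basal fluorescence ratio within a 140 s kinetic read after compound addition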
CHRM1 PAM: human CHRM1 positive allosteric modulation | CHO-K1 hM1, Fluo-8 calcium fluorescence, ACh EC20; 0% = ACh EC20, 100% = maximal ACh | activation, % at 3 µM | actives 0.088% (n = 360,000); in the data active = activation above about 19%, passing the limit was not always enough
CHO-K1 Ca antag: nonselective inhibitor or artifact in parental CHO-K1 cells; ATP-induced calcium, Fluo-8 fluorescence; inhibition, % at 3 µM; actives 0.6% (n = 360,000); AID 602250;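 active = inhibition above a per-plate cutoff, the plate's mean sample inhibition plus 3 SD, cut at about 24% in these data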;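 note: 0% = DMSO plus EC80 ATP and 100% = DMSO alone without ATP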
M1 PAM parental: nonselective activator or artifact in parental CHO-K1 calcium assay | ATP EC20, Fluo-8 calcium fluorescence; 0% at ATP EC20, 100% at ATP max | activation, % at 3 µM | actives 0.02% (n = 360,000) | AID 602247;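 active = activation above the run cutoff, the mean activation of all test compounds plus 3 SD, cut at about 40% in these data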;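 note: peak over basal fluorescence ratio in a 140 s read after ATP addition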
Starred values were filed as active, the others as inactive; / = no result shown; ! = not confirmed by another sample. Hits are enriched below; roughly 2.4% of the tested compounds scored in any of these assays.

SMILES | M1 ag parental | M1 antag | CHRM1 agonist | CHRM1 PAM | CHO-K1 Ca antag | M1 PAM parental
CCOC(=O)Cc1c(C)[nH]c(=S)[nH]c1=O | 0 | -13 | -3 | 6 | -3 | 11
S=C(Nc1ccc(Cl)c(Cl)c1)NC1CCN(Cc2ccccc2)CC1 | 12 | 6 | 17* | 11 | 24* | 14
COc1ccc(NS(=O)(=O)c2ccc(N3CCCCC3)c(NC(=O)C(C)NC(N)=O)c2)cc1 (stereo not drawn) | 1 | 1 | -1 | 4 | -10 | 13
Cc1ccc(S(=O)(=O)N2CCN(C(=O)CSc3ccccn3)CC2)c(C)c1 | 2 | -4 | -3 | 0 | -8 | -7
COc1ccc(/C=C2\SC(=S)N(CC(=O)NC3CCS(=O)(=O)C3)C2=O)cc1 (stereo not drawn) | 6 | 3 | -1 | 3 | 1 | 5
FC(F)Sc1ccc(-n2cc(-c3ccccc3)[n+]3c2CCC3)cc1 | 0 | 70* | -12 | -26 | 5 | -13
COc1ccc(/C=C/c2cc(C(=O)O)c3ccccc3n2)cc1 | 21* | 4 | 8 | 0 | 2 | 5
CCc1ccc(C(CNC(=O)c2ccc3c(=O)n(-c4ccccc4F)c(=S)[nH]c3c2)N(C)C)cc1 (stereo not drawn) | 2 | 37* | -5 | -19 | 4 | -3
O=[N+]([O-])c1ccccc1/C=C/CN1CCCCC1 | 0 | 45* | -8 | -21 | -8 | 17
O=C(CC(=O)c1ccccc1)c1ccccc1 | 0 | 2 | -2 | 4 | -4 | 18
COc1cccc(-c2cnc(NCc3cc(Cl)ccc3O)n2C)c1 | 1 | 32* | -6 | -27 | 8 | -3
CCCCN(CC)C(=O)c1cc2cc3ccc(OC)cc3nc2o1 | 1 | -8 | -1 | 5 | 25* | -20
CC(C)NC(=O)CCc1nc2cccnc2n1-c1ccccc1 | 1 | -6 | -5 | 4 | -9 | -2
COC(=O)c1ccccc1OCCCN(C)C | 0 | -6 | -7 | 5 | 27* | -11
Cc1ccc(NC(=O)c2cccc(S(=O)(=O)N3CCN(c4ccc(F)cc4)CC3)c2)nc1 | 6 | -3 | 0 | -1 | -4 | 5
CC(=O)c1ccc(S(=O)(=O)N2CCN(C(C)C(=O)N(C)Cc3ccccc3)CC2)cc1 (stereo not drawn) | 1 | 25 | -6 | -6 | -15 | -4
O=C(CCCc1nc(-c2ccc(Cl)cc2)no1)NC1CCCC1 | 17* | 37* | 0 | -11 | 4 | -5
Cc1ccc(CN(C)C(=O)c2ccc(S(=O)(=O)N(C)c3ccccc3)cc2)o1 | 2 | 40* | -1 | -17 | 14 | -22
CCCCn1c(N)c(N(CCOC)C(=O)C2CC(=O)N(c3ccc(CC)cc3)C2)c(=O)[nH]c1=O (stereo not drawn) | 1 | -9 | -2 | 9 | -13 | 17
O=C(CN1CCCCC1)NN(Cc1ccccc1)c1ccccc1 | 1 | 61* | -13 | -34 | 0 | 10
COCOc1cccc(CN2CCC(C)(Oc3ccc(C(C)=O)cc3)C2)c1 (stereo not drawn) | -1 | 29* | -9 | -10 | 13 | 1
Cc1oc(-c2ccc3ccccc3c2)nc1CN(C)C(C)c1ccncn1 (stereo not drawn) | 3 | -6 | -6 | 7 | 1 | 8
O=C(CNC1CCCCC1)Nc1cccc([N+](=O)[O-])c1 | -1 | -5 | -1 | 9 | 5 | -25
O=C(COC(=O)C1CCN(S(=O)(=O)c2ccc3c(c2)OCCO3)CC1)Nc1ccc(C(F)(F)F)cc1 | 2 | -1 | -3 | 8 | 24* | -16
Cc1cc(C(=O)COC(=O)c2n[nH]c3ccccc23)c(C)n1C | 2 | -13 | -2 | 9 | -10 | 27
SMILES | M1 ag parental | M1 antag | CHRM1 agonist | CHRM1 PAM | CHO-K1 Ca antag | M1 PAM parental
COc1ccc(C2/C=C\CN(C(=O)Nc3ccc(C(F)(F)F)cc3)CC(=O)N2Cc2ccc(F)cc2)cc1 (stereo not drawn) | 8 | 38* | -3 | -21 | 20 | -13
CCc1nc2ccc(C(=O)NCCNC(C)=O)cn2c1N(C)CCCc1ccccc1 | 3 | 12 | -6 | -21 | -16 | 14
CSc1nn2cc(CCN3CCOCC3)c(-c3ccc(F)cc3)nc2c1C#N | 1 | -10 | -5 | 5 | -8 | -5
COCCCn1c(C)cc(C(=O)CN2c3cccc4cccc(c34)S2(=O)=O)c1C | 2 | 5 | -1 | -5 | -6 | -16
Cc1ccc(NS(=O)(=O)c2cc(Br)cnc2N)cc1C | 1 | 100* | -6 | -24 | -2 | -12
O=C(c1c(F)cccc1F)N1CCCC(c2nc(-c3cccs3)no2)C1 (stereo not drawn) | 4 | 3 | -5 | 5 | -4 | -1
COc1ccccc1CNc1nc(NCc2ccccc2)nc2ccsc12 | 3 | 26 | 6 | -14 | 24* | -16
Cn1c(=O)oc2cc(S(=O)(=O)N3CCCC(C(=O)NCc4ccc5c(c4)OCO5)C3)ccc21 (stereo not drawn) | 0 | -13 | -3 | 9 | -10 | 16
Cc1cc(N2CCN(c3ccccc3)CC2)nc2ccccc12 | 24* | 8 | -3 | -8 | -10 | 22
Cc1ccc(C(=O)NCC(=O)OCC(=O)Nc2cc(S(=O)(=O)N3CCOCC3)ccc2C)cc1 | 1 | -11 | -2 | 6 | -2 | 3
Clc1ccc(CN2CCc3c([nH]c4ccccc34)C2)cc1Cl | 0 | -3 | -11 | 4 | -3 | -1
CSc1ccc(CN2CCC(C)(Oc3ccc4ccccc4c3)C2)cc1 (stereo not drawn) | 0 | -8 | -6 | 1 | 0 | -4
Cc1ccc2c(c1)C1(SC(C)C(=O)N1c1ccc(Cl)cc1)C(=O)N2 (stereo not drawn) | 2 | 25 | -12 | -26 | 0 | 12
C=CCN(c1ccccc1OC)S(=O)(=O)c1cccc(C(=O)OCC(=O)c2c(N)n(C)c(=O)n(C)c2=O)c1 | 8 | 31* | -3 | -21 | 2 | -19
CCN1CCN(Cc2ccc(NC(=O)c3ccc(C)c(NC(=O)c4c[nH]c5cc(C(F)(F)F)ccc5c4=O)c3)cc2C(F)(F)F)CC1 | 0 | -8 | -1 | 4 | 26*! | -16
CCOc1cc(N(CC)CC)ccc1/C=C(/C#N)c1nc2ccccc2[nH]1 | 19* | 52* | 36* | -19 | 21 | -8
O=C(c1ccoc1)N1CCC2(CCCN(Cc3ccc(F)c(F)c3)C2)C1 (stereo not drawn) | 0 | 55* | -6 | -22 | -4 | 6
COCCNC(=O)c1cccc(S(=O)(=O)N2CC3(C)CC2CC(C)(C)C3)c1 (stereo not drawn) | 0 | -3 | -3 | 5 | 9 | 7
Cc1ccc(SC[C@H](c2ccccc2)N2CCN(C)CCC2=O)cc1 | 1 | 33* | -13 | -28 | -4 | -2
COc1cccc(C=Cc2nccc3ccccc23)c1OC | 0 | 2 | -4 | -4 | 14 | -6
CCOc1cc(C2C(C#N)=C(N)SC(N)=C2C#N)ccc1OCCN1CCOCC1 | 0 | 0 | -10 | 3 | 7 | -2
